About 79,000 compounds went through this panel and 15% of them were active in at least one assay; those are over-represented in the sample as a whole. Unmarked numbers belong to inactive results. The source made the active and inactive calls. No stated cut-off is given here; in the data, active means growth inhibition above about 70%; inactive means the rest.
Assays:
[1] = NCI Yeast Anticancer Drug Screen. Data for the rad50 strain (AID 155);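 further: 0% = growth of vehicle-only cultures of the same strain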; conditions: S. cerevisiae rad50 strain growth inhibition, hits give high values
In short: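 Vehicle-treated cultures provide the reference for the growth inhibition reported for compound-exposed, repair-deficient yeast.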

[2] = NCI Yeast Anticancer Drug Screen. Data for the mec2-1 strain (AID 157); conditions: S. cerevisiae mec2-1 strain, hits give high values
In short: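 Readout is yeast growth inhibition, normalised to vehicle-treated controls, in the mec2-1 strain exposed to compound.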

[3] = NCI Yeast Anticancer Drug Screen. Data for the sgs1 mgt1 strain (AID 161);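 further: 0% = growth of cultures given vehicle only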; conditions: S. cerevisiae sgs1 mgt1 strain, hits give high values
In short: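 Yeast cells carrying a defined DNA-repair defect were exposed to test compounds. Growth inhibition was measured relative to vehicle-treated controls.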

[4] = NCI Yeast Anticancer Drug Screen. Data for the cln2 rad14 strain (AID 165);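 further: 0% = growth equal to vehicle treated cultures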; conditions: S. cerevisiae cln2 rad14 strain, hits give high values
In short: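 Relative to vehicle controls, growth inhibition of compound-treated cln2 rad14 yeast was recorded.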

[5] = NCI Yeast Anticancer Drug Screen. Data for the bub3 strain (AID 167); conditions: S. cerevisiae bub3 mutant strain, hits give high values
In short: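 Mutant yeast screening strain plus compound; vehicle-treated cultures serve as the 0% inhibition reference.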

[6] = NCI Yeast Anticancer Drug Screen. Data for the mlh1 rad18 strain (AID 175); conditions: S. cerevisiae mlh1 rad18 strain growth inhibition, hits give high values
In short: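 Test agents were incubated with a yeast strain of defined genotype (DNA damage repair defect). Inhibition of growth was derived by comparison with vehicle-exposed cultures.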

[7] = at 5.0 µM (retest, dose inferred, filed as 0.5)
[8] = at 50.0 µM (retest, dose inferred, filed as 5.0)

SMILES	growth inhibition [1, 7]	growth inhibition [1, 8]	growth inhibition ([1]; at 50.0 µM)	growth inhibition [2, 7]	growth inhibition [2, 8]	growth inhibition ([2]; at 50.0 µM)	growth inhibition [3, 7]	growth inhibition [3, 8]	growth inhibition ([3]; at 50.0 µM)	growth inhibition [4, 7]	growth inhibition [4, 8]	growth inhibition ([4]; at 50.0 µM)	growth inhibition [5, 7]	growth inhibition [5, 8]	growth inhibition ([5]; at 50.0 µM)	growth inhibition [6, 7]	growth inhibition [6, 8]	growth inhibition ([6]; at 50.0 µM)
NCC1CCNCC1	2%	-6%	-16.7%	-2%	-19%	-9.25%	2%	3%	-15.2%	0%	-6%	16%	-5%	1%	3.9%	10%	0%	-4%
Oc1c(C(Nc2ccccn2)c2ccccc2)ccc2cccnc12 (configuration not stated)	8%	97% (active)	94.6% (active)	19%	97% (active)	94.3% (active)	-4%	96% (active)	95.5% (active)	-11%	94% (active)	93% (active)	-9%	97% (active)	94.4% (active)	7%	96% (active)	94.5% (active)
C=C1C(O)C2(O)OCC34C(CC5C(C)=CC(=O)C(O)C5(C)C23)OC(=O)C(OC(=O)C/C=C(\C)CCCCC)C14 (configuration not stated)	76% (active)	98% (active)	92.3% (active)	52%	98% (active)	93.3% (active)	60%	98% (active)	93% (active)	88% (active)	98% (active)	91.7% (active)	75% (active)	99% (active)	91.2% (active)	89% (active)	98% (active)	92.2% (active)
CCCOC1=C(Cl)C(=O)c2cccc([N+](=O)[O-])c2C1=O	94% (active)	98% (active)	99.5% (active)	97% (active)	99% (active)	99.5% (active)	81% (active)	99% (active)	99.4% (active)	20%	99% (active)	99% (active)	97% (active)	99% (active)	99.5% (active)	93% (active)	98% (active)	99.1% (active)
COc1ccc(-c2nc3c(C(=O)NCCN(C)C)cccc3c3ccccc23)cc1	14%	42%	70.5% (active)	17%	9%	56%	-12%	55%	13.9%	3%	37%	0.85%	8%	54%	-15.3%	10%	37%	89.5% (active)
NC(=O)N/N=C/C(O)C(O)C(O)C(O)CO (configuration not stated)	0%	44%	77.1% (active)	-4%	1%	59.9%	-1%	16%	35.5%	0%	26%	6.55%	-5%	7%	36.1%	-4%	20%	19.7%
O=[N+]([O-])c1ccc(CCCCc2ccc([N+](=O)[O-])cc2)cc1	-5%	-8%	-6.1%	3%	-18%	3%	2%	-9%	-1.8%	-2%	-10%	-59.9%	13%	21%	7.35%	-10%	-16%	29%
[Cl][Sn]([CH2][CH2][Sn]([Cl])([c]1ccccc1)[c]1ccccc1)([c]1ccccc1)[c]1ccccc1	99% (active)	98% (active)	94.5% (active)	99% (active)	97% (active)	92.2% (active)	99% (active)	97% (active)	95.2% (active)	97% (active)	96% (active)	87.5% (active)	96% (active)	98% (active)	90.9% (active)	99% (active)	98% (active)	94.2% (active)
S=c1[nH]c2c(-c3ccccc3)cccc2s1	-4%	74% (active)	62.1%	-6%	62%	76.9% (active)	12%	78% (active)	86.2% (active)	-16%	41%	60.5%	-20%	44%	53.8%	1%	65%	87.5% (active)
